Assay outcomes (PubChem)
TGFb SMAD3 inh = inhibitors of TGF-b signaling; HepG2 CAGA-GFP TGF-b/SMAD3 reporter, GFP fluorescence, 18 h; TGF-beta stimulated, 500 pg/mL final; 1.2% of 410,000 active; Potency, µM (highest dose often 46.1 µM), most hits filed as inhibitors; note: nearly all actives have a fitted effect of over 65% in size
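HEPG2 CAGA-GFP, 1000 cells/well; 2 h settle, 37 C; cpd via pin tool; TGF-b 500 pg/mL final; 18 h, 37 C; GFP imaging ex488/em500-530; %Activity normalised to -TGF-b and +DMSO controls; CRC fit, curve class.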
HepG2 viability = HepG2 cytotoxicity, counter-screen for TGF-b inhibitors; Potency, µM (doses to about 46.1 µM), usual class: cytotoxic; HepG2 CAGA-GFP viability, ATP luminescence, 18 h; 0.76% of 410,000 active
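CellTiter-Glo luminescence gave cytotoxicity after 18 hours at 37 degrees C. The cells were HepG2 CAGA-GFP in 1% FBS DMEM, stimulated with 500 pg/mL TGF-beta after compound addition. %Activity was normalised to no-cell wells (complete cell-killing) and DMSO (no toxicity), and curves were fitted and classified.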
TDP1 cell noCPT = qHTS for Inhibitors of human tyrosyl-DNA phosphodiesterase 1 (TDP1): qHTS in cells in absence of CPT; DT40 Tdp1-/- hTDP1 cells, no CPT, ATP luminescence, 48 h; Potency, µM (doses to about 46.2 µM), most hits filed as inhibitors; 15% of 420,000 active; AID 686978, 2013; note: nearly all actives have a fitted effect of over 55% in size
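Growth kinetics read by CellTiter-Glo luminescence after ≥48 hr at 37 °C. Cells: DT40 Tdp1-/- stably carrying human TDP1, 400 per well, compound exposure in the absence of CPT (DMSO vehicle).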
HT1080-NT tox = kills 2HG-producing HT-1080-NT fibrosarcoma cells. HT-1080-NT fibrosarcoma viability, CellTiter-Glo ATP luminescence, 48 h. Potency, µM (top dose mostly 46.1 µM), hits mostly cytotoxic. 1.6% of 360,000 active. AID 686970;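 note: NT is the 2HG producing partner of a matched IDH1 knockdown line; nearly all actives have a fitted effect of over 55% in size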
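HT-1080-NT; 750 cells/well; 5% FBS RPMI; 48 h compound, 37 degrees C; CellTiter-Glo luminescence; curve fitting and curve-class assignment.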
DT40 TDP1 CPT = DT40-hTDP1 cell growth loss with CPT | Potency, µM (doses to about 46.2 µM), most hits filed as inhibitors | 12% of 420,000 active | chicken DT40 Tdp1-/-;hTDP1 cells + 20 nM CPT, ATP luminescence, 48 h; note: nearly all actives have a fitted effect of over 55% in size
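Chicken DT40 Tdp1-/- cells stably complemented with human TDP1 were seeded at 400 cells/well in medium containing 20 nM camptothecin, exposed to pin-transferred compounds, and grown at 37 °C for at least 48 hr. Viability was read as ATP luminescence.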
HT1080 IDH1KD tx = kills HT-1080 cells with IDH1 knockdown | HT-1080 IDH1 knockdown viability, ATP luminescence, 48 h | Potency, µM (series often up to 46.1 µM), actives largely listed as cytotoxic | 2% of 360,000 active | AID 686971
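Luminescent ATP read-out (CellTiter-Glo, 10 min at room temperature) after 48 h compound exposure at 37 °C gave viability of IDH1-knockdown HT-1080 cells. Activity was normalised to DMSO and cell-free wells, then fitted as concentration-response curves.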
A number is an active result; - = inactive; ? = inconclusive; . = no result given; [ ] = another dose, or the depositor's remark. In the library only some 17% were active in any assay of this set; here they are far more common. Calls come from the whole dose curve; as a rule, active = well fitted curve in the direction sought with a large enough effect; inconclusive = small, poorly fitted or top-dose-only effect, or another doubt; inactive = no such curve, though single readings can be large; an effect the other way counts as inactive or inconclusive.

SMILES	TGFb SMAD3 inh	HepG2 viability	TDP1 cell noCPT	HT1080-NT tox	DT40 TDP1 CPT	HT1080 IDH1KD tx
O=C1C(Cc2ccc(O)cc2)NC(=S)N1C1CCCCC1 (stereo not drawn)	-	-	-	-	-	-
Cc1cnn(CCC(=O)NNC(=S)Nc2cccc(Cl)c2)c1	-	-	-	0.79µM	-	0.71µM
Cc1ccc(NC(=O)C(=O)NCC(c2cccnc2)N2CCN(Cc3ccccc3)CC2)cc1F (stereo not drawn)	-	-	5.8µM	.	7.31µM	.
CCCn1c(=O)sc2cc(NC(=O)COc3ccc(Cl)cc3)ccc21	?	-	?	.	?	.
Cn1nc(-c2ccncc2)nc2c(=O)n(C)c(=O)nc1-2	1.3µM	-	0.35µM	.	0.32µM	.
Cc1c(C(C)C)c(=O)n(-c2ccc(S(=O)(=O)NC(C)C)cc2)n1C	-	-	13µM	-	?	-
Cc1c(C)n(CC(O)CN2CCCCC2)c2ccccc12 (stereo not drawn)	-	-	-	-	-	-
Cc1ccc2cc(CN(CC3CCCO3)C(=S)NCc3ccco3)c(=O)[nH]c2c1C (stereo not drawn)	-	-	13µM	-	?	?
Cc1[nH]n(-c2ccccc2)c(=O)c1C=NCc1ccncc1	-	-	-	-	-	-
O=C1CCC2CN3CCc4c([nH]c5ccccc45)C3CC2C1 (stereo not drawn)	-	-	21µM	-	?	-
CCOC(=O)c1ccc(NC(=O)CSc2ccc(-c3ccccn3)nn2)cc1	-	-	18µM	?	21µM	?
COc1cc(/C=C2\SC(=S)N(NC(=O)c3cccc(O)c3)C2=O)ccc1O	-	-	23.1µM	-	16.4µM	-
CCn1c(N2CCN(C(=O)c3ccco3)CC2)nc2ccccc21	-	-	-	-	-	-
Cc1cccc(Nc2nc3ccccc3n3c(N)nnc23)c1	.	-	-	.	-	.
O=C(C1CCN(S(=O)(=O)c2ccccc2)CC1)N1CCN(c2ccccc2)CC1	-	-	21µM	?	?	-
O=C(CCc1ccccc1)OCCOC(=O)CCc1ccccc1	-	-	-	-	-	-
CC[N+](C)(CC)CCC(c1ccccc1)C1CCCCC1 (stereo not drawn)	-	-	?	-	8.2µM	-
COc1cc(C(=O)Nc2ccc3nc(N4CCN(C)CC4)cc(C)c3c2)cc(OC)c1OC	-	-	?	?	?	?
CNS(=O)(=O)c1cccc(C(=O)OCC(=O)C23CC4CC(CC(C4)C2)C3)c1	-	-	?	-	?	-
COc1cccc(N2CC(O)=C(c3nc4ccccc4s3)C2=N)c1	?	-	1.5µM	?	1.6µM	?
CN(c1ccccc1)S(=O)(=O)c1cc(C(=O)N2CCN(c3ccccn3)CC2)ccc1Cl	-	-	7.3µM	-	9.2µM	-
Cc1cccc(NC(=O)C2CCN(C(=O)c3ccccc3C)CC2)n1	-	-	-	-	-	-
O=C(c1cc2ccccc2o1)N(Cc1nnc(-c2ccccc2Cl)o1)C1CC1	-	-	?	-	-	-
Cc1ccc(NC(=O)CSc2nnc(-c3cccnc3)s2)cc1	-	-	-	-	-	-
O=C(CNC(=O)c1ccccc1F)OCc1nc2ccc(Cl)cc2n1CCO	-	-	-	-	-	-
SMILES	TGFb SMAD3 inh	HepG2 viability	TDP1 cell noCPT	HT1080-NT tox	DT40 TDP1 CPT	HT1080 IDH1KD tx
CC(=O)c1cccc(NC(=O)c2nc(-c3ccccc3)n(-c3ccccc3C)n2)c1	-	-	21µM	.	26µM	.
O=C(CSc1nnc(Cc2ccccc2)o1)Nc1ccc(N2CCOCC2)cc1	-	-	-	-	-	-
COCCNC(=O)C1(C)CCN(C(=O)Cc2ccc(OC)c(OC)c2)C1 (stereo not drawn)	-	-	-	-	-	-
CCOc1ccc2c(c1)C(=NNC(=O)c1ccccn1)c1cc(OCC)ccc1-2	-	-	?	-	?	-
Cc1ccc(NS(=O)(=O)c2cc(C(=O)Nc3cccc(N(C)S(C)(=O)=O)c3)ccc2C)c(C)c1	?	-	18µM	-	16µM	-
CC(=O)c1ccccc1OCc1ccc(S(=O)(=O)Cc2ccccc2)cc1	?	-	21µM	-	26µM	-
CCOc1cc(CNC(=O)CN2CCSc3ccccc32)cc(OCC)c1OCC	-	-	.	.	.	.
O=C(CN1C(=O)CCSc2ccc(S(=O)(=O)N3CCOCC3)cc21)Nc1ccccc1Cl	-	-	-	-	?	-
CCOC(=O)c1c(C)[nH]c(CCC(=O)Nc2ccccc2OCC)c1C	-	-	23µM	.	?	.
CC1(CNC(=O)C(=O)NCC2(C)CO2)CO1 (stereo not drawn)	-	-	1.6µM	-	0.82µM	-
Cc1cc(Sc2ncnc(N)c2[N+](=O)[O-])ncn1	?	-	0.92µM	13µM	0.29µM	7.3µM
CC(/C=C/c1ccc2c(c1)OCO2)=N\NC(=O)c1cccc([N+](=O)[O-])c1	-	-	14.6µM	-	20.6µM	-
O=C1CC(=C(c2ccccc2)c2ccccc2)C(=O)N1CCCCN1CCN(c2ccccc2)CC1	?	-	9.2µM	18µM	15µM	16µM
COc1ccc(CNC(=O)CCS(=O)(=O)c2cc3c(cc2Cl)NC(=O)CO3)cc1	-	-	-	-	-	-
O=C(NCc1ccccc1)c1ccc(CSc2nc3cccnc3n2Cc2cccc(F)c2)cc1	-	-	10µM	.	13µM	.
O=C(O)CC1Sc2ccccc2NC1=O (stereo not drawn)	-	-	-	-	-	-
COc1cc(/C=N/NC(=O)C(=O)NCC2CCCO2)cc(Cl)c1O (stereo not drawn)	-	-	-	-	-	-
COC(=O)[C@]12CCCCC=C1N(CCC1=CCCCC1)C(=O)[C@H](CC(=O)N1CCOCC1)C2	.	.	?	-	?	-
CCOc1ccc(NC(=O)Cn2c(=O)n(Cc3ccco3)c(=O)c3ccc(C(=O)NC4CCCC4)cc32)cc1	-	-	-	.	?	.
CCn1c(=O)c2cc(C(=O)NC3CCC(C)CC3)sc2c2ccccc21 (stereo not drawn)	-	-	-	.	16µM	.
CC(OC(=O)c1ccc(O)cc1)C(=O)Nc1ccc(Oc2ccccc2)cc1 (stereo not drawn)	?	-	21µM	-	?	-
COc1ccc(-c2cc(-c3ccccc3)nc(SC(C)C(=O)O)c2C#N)cc1 (stereo not drawn)	-	-	26µM	-	?	?
CSc1nnc2c3cc(C)ccc3n(Cc3ccccc3)c2n1	-	-	11.6µM	-	?	-
Cc1ccc(S(=O)(=O)N/N=C\C=C\c2ccccc2)cc1	-	-	-	-	-	-
CCN1C(=O)[C@H]2[C@@H](c3ccc(-c4cccc(Cl)c4)cc3)N[C@@](CC(C)C)(C(=O)OC)[C@H]2C1=O	-	-	11.6µM	-	18.4µM	-
CCOc1ccc(NS(=O)(=O)c2cc(Cl)ccc2OC)cc1	?	-	16.4µM	-	?	-
CCN(CC)CCN(Cc1cc2ccc(C)cc2[nH]c1=O)C(=S)Nc1ccccc1C(=O)OC	-	-	?	?	?	18.4µM
